# Measured values: article PMC5540273 (PLoS ONE, 2017)
# Key:
# Details in all cases: concentration: 1 μM, replicates: in singlicate; n = 1
# [1] = test system: T1, RSK2(Kin.Dom.2-C-terminal)
# T1 construct: gene RPS6KA3
# [2] = test system: T2, RSK3(Kin.Dom.1-N-terminal)
# T2 construct: gene RPS6KA2
# [3] = test system: T3, RSK3(Kin.Dom.2-C-terminal)
# T3 construct: gene RPS6KA2
# [4] = test system: T4, RSK4(Kin.Dom.1-N-terminal)
# T4 construct: gene RPS6KA6
# [5] = test system: T5, RSK4(Kin.Dom.2-C-terminal)
# T5 construct: gene RPS6KA6
# [6] = test system: S6K1
# [7] = test system: SBK1
# [8] = test system: SGK2
# [9] = test system: SGK3
# [10] = test system: SGK
# [11] = test system: SIK2
# [12] = test system: SIK
# [13] = test system: SLK
# [14] = test system: T6, SNARK
# T6 construct: gene NUAK2
# [15] = test system: SNRK
# [16] = test system: SRC
# [17] = test system: SRMS
# [18] = test system: SRPK1
# [19] = test system: SRPK2
# [20] = test system: SRPK3
# 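Also: KINOMEscan kinase panel screen.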
Compound,%Inh [1] [%],%Inh [2] [%],%Inh [3] [%],%Inh [4] [%],%Inh [5] [%],%Inh [6] [%],%Inh [7] [%],%Inh [8] [%],%Inh [9] [%],%Inh [10] [%],%Inh [11] [%],%Inh [12] [%],%Inh [13] [%],%Inh [14] [%],%Inh [15] [%],%Inh [16] [%],%Inh [17] [%],%Inh [18] [%],%Inh [19] [%],%Inh [20] [%]
Nc1nc(-c2nccs2)c(-c2ccnc3ccccc23)s1 [GW693542],88,0,0,0,50,0,9,0,6,0,0,0,9,8,0,0,0,20,0,31
Cc1csc(-c2nc(Nc3ccncc3)c3ccccc3n2)n1 [GW869640],45,15,3,44,40,32,51,0,13,39,1,4,22,26,20,8,25,0,0,39
Cn1ccc2ncnc(Oc3ccc(NC(=O)Nc4ccccc4)cc3)c21,0,12,0,0,0,0,0,7,28,1,27,0,22,19,33,11,0,0,0,9
COc1cc2ncnc(Nc3ccc4nc(-c5ccccc5)[nH]c4c3)c2cc1OC.Cl [GW282450],27,15,0,1,0,16,20,0,0,0,2,0,30,0,0,0,0,3,0,17
O=C(Nc1n[nH]c2nc(-c3nccs3)c(Br)cc12)C1CCCC1 [SB-742609],0,0,0,0,1,19,12,0,0,7,0,5,7,0,0,0,0,0,0,13
Cc1c(Cn2ccn3c(=O)cc(N4CCOCC4)nc23)cccc1C(F)(F)F [GSK2289044],23,0,6,0,11,0,14,0,4,0,0,0,13,5,0,0,0,12,0,0
CCn1c(-c2cccnc2O)nc2cnccc21 [SB-736715],1,0,13,0,15,5,0,0,0,0,0,0,0,0,0,0,0,0,0,20
